The text below walks through data of PubChem BioAssay (NCI).

Where “and” joins values, the source holds several entries; their conditions need not be identical. Equal values may be shown once. This is part of a sample that, as a whole, favours compounds with a hit. Of some 83,000 tested, about 20% had one in any assay.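 Treatment: one concentration, 48 hours, 96-well format. Scoring: percent growth, with anything below 10 considered active.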 Calls of active or inactive are those of the source.

Test systems include RPMI-8226 leukemia; OVCAR-8 ovarian; OVCAR-5 ovarian; OVCAR-4 ovarian; SK-OV-3 ovarian; IGROV1 ovarian; OVCAR-3 ovarian; HS 578T breast; NCI/ADR-RES ovarian.
What all share (test): NCI-60 one-dose screen, 48 h (100 = growth as untreated, 0 = no growth, -100 = all killed)
Details in all cases: 10 µM unless noted

With `CCOC(=O)C1=CC(=O)CC(C)(C)O1`, the growth in the experiment on RPMI-8226 leukemia is 92.8% (inactive) and 111% (inactive); in the experiment on OVCAR-8 ovarian it was 114% (inactive) and 106% (inactive); in the experiment with OVCAR-5 ovarian, 110% (inactive) and 101% (inactive); in the experiment with OVCAR-4 ovarian, 128% (inactive) and 117% (inactive); in the experiment with SK-OV-3 ovarian, 108% (inactive) and 114% (inactive); in the experiment with IGROV1 ovarian it was 103% (inactive) and 120% (inactive). Besides, the growth was 118% (inactive) and 96.9% (inactive) in the experiment on OVCAR-3 ovarian; 117% (inactive) with HS 578T breast; 96.9% (inactive) and 110% (inactive) with NCI/ADR-RES ovarian.

For `Cc1ccc(S(=O)(=O)n2ccnc2)cc1`, the growth in the experiment with RPMI-8226 leukemia was 100% (inactive); with OVCAR-8 ovarian, 100% (inactive); with OVCAR-5 ovarian, 102% (inactive); with OVCAR-4 ovarian it was 102% (inactive); with SK-OV-3 ovarian, 123% (inactive); with IGROV1 ovarian, 75.5% (inactive). Moreover, the growth in the experiment with OVCAR-3 ovarian is 101% (inactive); in the experiment on HS 578T breast it was 111% (inactive); in the experiment with NCI/ADR-RES ovarian, 101% (inactive).

As for `O=C(O)C#Cc1ccc(Cl)cc1`, the growth was 106% (inactive) with RPMI-8226 leukemia; 97.6% (inactive) in the experiment with OVCAR-8 ovarian; 102% (inactive) with OVCAR-5 ovarian; 97.5% (inactive) in the experiment with OVCAR-4 ovarian; 92.5% (inactive) in the experiment on SK-OV-3 ovarian; 98.3% (inactive) in the experiment with IGROV1 ovarian. For the same compound, the growth in the experiment with OVCAR-3 ovarian is 110% (inactive); in the experiment on HS 578T breast, 93.6% (inactive); in the experiment on NCI/ADR-RES ovarian it was 108% (inactive).

For `C/C(=C\c1ccccc1)C(O)C(=O)c1nc2ccc([N+](=O)[O-])cc2[nH]c1=O` (stereo not given), the growth in the experiment with RPMI-8226 leukemia is 90.2% (inactive); in the experiment with OVCAR-8 ovarian, 96.6% (inactive); with OVCAR-5 ovarian, 96% (inactive); with OVCAR-4 ovarian, 114% (inactive); in the experiment on SK-OV-3 ovarian it was 105% (inactive); in the experiment on IGROV1 ovarian, 102% (inactive). Further, the growth with OVCAR-3 ovarian is 113% (inactive); with HS 578T breast, 94.7% (inactive); in the experiment with NCI/ADR-RES ovarian it was 87.7% (inactive).

In the case of `O=C(O)c1ccc2c3ccc(C(=O)O)c4c(C(=O)O)ccc(c5ccc(C(=O)O)c1c25)c43`, the growth with RPMI-8226 leukemia was 135% (inactive); in the experiment on OVCAR-8 ovarian, 98% (inactive); in the experiment with OVCAR-5 ovarian, 84.2% (inactive); in the experiment with OVCAR-4 ovarian, 103% (inactive); with SK-OV-3 ovarian, 107% (inactive); in the experiment with IGROV1 ovarian, 42.4% (inactive). In addition, the results for the growth in the experiment with OVCAR-3 ovarian, with HS 578T breast and with NCI/ADR-RES ovarian were 101% (inactive), 107% (inactive) and 114% (inactive), respectively.

In the case of `CCCC(=O)OCC(COC(=O)CCC)OC(=O)CCC`, the growth in the experiment with RPMI-8226 leukemia was 98.1% (inactive); in the experiment on OVCAR-8 ovarian, 101% (inactive); in the experiment on OVCAR-5 ovarian it was 102% (inactive); in the experiment on OVCAR-4 ovarian, 97.6% (inactive); in the experiment on SK-OV-3 ovarian, 103% (inactive); in the experiment with IGROV1 ovarian, 105% (inactive). The growth is 105% (inactive) in the experiment on OVCAR-3 ovarian, 98.6% (inactive) in the experiment with HS 578T breast and 100% (inactive) with NCI/ADR-RES ovarian.

`CC1OS(=O)OC1C` (stereo not given): the growth with RPMI-8226 leukemia was 105% (inactive) and 106% (inactive); with OVCAR-8 ovarian it was 101% (inactive) and 97.9% (inactive); with OVCAR-5 ovarian it was 102% (inactive) and 97.6% (inactive); in the experiment with OVCAR-4 ovarian, 104% (inactive) and 100% (inactive); in the experiment with SK-OV-3 ovarian, 99.6% (inactive) and 118% (inactive); in the experiment on IGROV1 ovarian, 105% (inactive). The growth in the experiment with OVCAR-3 ovarian was 103% (inactive) and 106% (inactive); with HS 578T breast, 98.3% (inactive); in the experiment on NCI/ADR-RES ovarian, 107% (inactive) and 99.7% (inactive).

`O=c1[nH]c(=O)c2[nH]c(=O)[nH]c2[nH]1`: the growth in the experiment on RPMI-8226 leukemia was 101% (inactive); with OVCAR-8 ovarian, 102% (inactive); with OVCAR-5 ovarian, 99.7% (inactive); in the experiment with OVCAR-4 ovarian, 109% (inactive); in the experiment on SK-OV-3 ovarian, 115% (inactive); with IGROV1 ovarian, 106% (inactive). For the same compound, the growth in the experiment with OVCAR-3 ovarian is 107% (inactive); in the experiment on HS 578T breast it was 102% (inactive); with NCI/ADR-RES ovarian it was 106% (inactive).

Take `S=c1ccc2ccccc2[nH]1`: the growth in the experiment with RPMI-8226 leukemia was 109% (inactive) and 104% (inactive); in the experiment on OVCAR-8 ovarian it was 102% (inactive) and 98.6% (inactive); in the experiment on OVCAR-5 ovarian, 102% (inactive) and 105% (inactive); with OVCAR-4 ovarian it was 104% (inactive) and 108% (inactive); in the experiment on SK-OV-3 ovarian, 97.9% (inactive) and 101% (inactive); in the experiment on IGROV1 ovarian it was 104% (inactive) and 106% (inactive). Further, the growth with OVCAR-3 ovarian was 114% (inactive) and 107% (inactive); in the experiment on HS 578T breast, 97.7% (inactive) and 103% (inactive).

For the compound `CC(=O)Oc1cc(C)c(OC(C)=O)c(C)c1C`, the growth in the experiment with RPMI-8226 leukemia was 92.1% (inactive); in the experiment on OVCAR-8 ovarian, 99.8% (inactive); in the experiment on OVCAR-5 ovarian, 125% (inactive); in the experiment with OVCAR-4 ovarian, 125% (inactive); with SK-OV-3 ovarian, 125% (inactive); in the experiment with IGROV1 ovarian it was 122% (inactive). For the same compound, the values for the growth in the experiment on OVCAR-3 ovarian, in the experiment with HS 578T breast and with NCI/ADR-RES ovarian were 119% (inactive), 91.1% (inactive) and 95.2% (inactive), respectively.

Take `O=C(OCc1ccccc1)c1ccccc1`: the growth with RPMI-8226 leukemia was 99.5% (inactive); in the experiment with OVCAR-8 ovarian, 101% (inactive) and 95.7% (inactive); with OVCAR-5 ovarian it was 102% (inactive) and 91.7% (inactive); in the experiment on OVCAR-4 ovarian, 108% (inactive); with SK-OV-3 ovarian, 99.1% (inactive) and 93.6% (inactive); in the experiment on IGROV1 ovarian, 120% (inactive) and 87.4% (inactive). Besides, the growth with OVCAR-3 ovarian was 116% (inactive); with HS 578T breast it was 105% (inactive); in the experiment with NCI/ADR-RES ovarian, 107% (inactive) and 99.7% (inactive).

Consider `O=C(c1ccc(Cl)cc1)C1C(c2ccccc2)C1[N+](=O)[O-]` (stereo not given), for which the growth in the experiment with RPMI-8226 leukemia is 96.3% (inactive); in the experiment with OVCAR-8 ovarian, 99% (inactive); with OVCAR-5 ovarian, 109% (inactive); with OVCAR-4 ovarian, 99% (inactive); in the experiment on SK-OV-3 ovarian, 105% (inactive); in the experiment with IGROV1 ovarian, 103% (inactive). In addition, the growth was 97.8% (inactive) in the experiment with OVCAR-3 ovarian, 96% (inactive) with HS 578T breast and 99.7% (inactive) in the experiment on NCI/ADR-RES ovarian.

Regarding `O=P(O)(O)OC1C(OP(=O)(O)O)C(OP(=O)(O)O)C(OP(=O)(O)O)C(OP(=O)(O)O)C1OP(=O)(O)O.[Cu+2]` (stereo not given), the growth in the experiment with RPMI-8226 leukemia was 101% (inactive); in the experiment with OVCAR-8 ovarian, 76.8% (inactive); with OVCAR-5 ovarian it was 155% (inactive); in the experiment with OVCAR-4 ovarian it was 110% (inactive); in the experiment with SK-OV-3 ovarian, 114% (inactive); in the experiment with IGROV1 ovarian, 86.9% (inactive). Also, the values for the growth in the experiment with OVCAR-3 ovarian, in the experiment with HS 578T breast and in the experiment on NCI/ADR-RES ovarian were 123% (inactive), 92.4% (inactive) and 97.3% (inactive), respectively.

On to `O=S(=O)(O)c1ccc2cc(O)ccc2c1`, for which the growth in the experiment on RPMI-8226 leukemia was 106% (inactive); with OVCAR-8 ovarian, 102% (inactive); in the experiment on OVCAR-5 ovarian, 107% (inactive); in the experiment with OVCAR-4 ovarian it was 112% (inactive); in the experiment on SK-OV-3 ovarian, 104% (inactive); in the experiment with IGROV1 ovarian it was 109% (inactive). Also, the growth in the experiment with OVCAR-3 ovarian was 112% (inactive); in the experiment on HS 578T breast it was 104% (inactive); with NCI/ADR-RES ovarian, 105% (inactive).

With `COCCNC(C)=O`, the growth in the experiment on RPMI-8226 leukemia is 114% (inactive); in the experiment with OVCAR-8 ovarian, 114% (inactive); in the experiment on OVCAR-5 ovarian, 94.9% (inactive); in the experiment on OVCAR-4 ovarian it was 104% (inactive); with SK-OV-3 ovarian it was 102% (inactive); in the experiment with IGROV1 ovarian, 106% (inactive). Besides, the growth in the experiment with OVCAR-3 ovarian is 113% (inactive); in the experiment on HS 578T breast, 106% (inactive); in the experiment with NCI/ADR-RES ovarian, 120% (inactive).

Turning to `CCOc1ccc(/C=C\C(=O)O)cc1`, the growth is 113% (inactive) in the experiment on RPMI-8226 leukemia; 98.7% (inactive) with OVCAR-8 ovarian; 117% (inactive) in the experiment with OVCAR-5 ovarian; 108% (inactive) in the experiment on OVCAR-4 ovarian; 139% (inactive) in the experiment with SK-OV-3 ovarian; 101% (inactive) in the experiment on IGROV1 ovarian. Besides, the growth in the experiment on OVCAR-3 ovarian was 117% (inactive); in the experiment on HS 578T breast, 112% (inactive); in the experiment on NCI/ADR-RES ovarian, 110% (inactive).

As to `CN1C2C=CC(=O)C1C1C(=O)N(c3ccccc3)C(=O)C12` (stereo not given), the growth in the experiment on RPMI-8226 leukemia was 37.5% (inactive); in the experiment on OVCAR-8 ovarian, 69.9% (inactive); with OVCAR-5 ovarian it was 102% (inactive); with OVCAR-4 ovarian, 76.4% (inactive); with SK-OV-3 ovarian, 105% (inactive); in the experiment with IGROV1 ovarian it was -9.22% (active). Also, the growth was 47.1% (inactive) in the experiment with OVCAR-3 ovarian, 77.5% (inactive) with HS 578T breast and 92.6% (inactive) in the experiment with NCI/ADR-RES ovarian.

As for `N#CC1c2ccccc2C=CN1C(=O)c1ccccc1` (stereo not given), the growth in the experiment with RPMI-8226 leukemia is 105% (inactive) and 159% (inactive); in the experiment with OVCAR-8 ovarian, 92.7% (inactive) and 85% (inactive); with OVCAR-5 ovarian, 110% (inactive) and 87.5% (inactive); in the experiment with OVCAR-4 ovarian, 96.8% (inactive) and 89.7% (inactive); with SK-OV-3 ovarian it was 120% (inactive) and 128% (inactive); with IGROV1 ovarian, 101% (inactive) and 73.9% (inactive). Besides, the growth is 93.6% (inactive) and 95.9% (inactive) in the experiment on OVCAR-3 ovarian; 94.2% (inactive) and 150% (inactive) in the experiment with HS 578T breast; 108% (inactive) and 107% (inactive) in the experiment with NCI/ADR-RES ovarian.

For the compound `O=C(/C=C/C=C/c1ccc2c(c1)OCO2)N1CCCCC1`, the growth was 102% (inactive) and 124% (inactive) in the experiment on RPMI-8226 leukemia; 101% (inactive) and 97.4% (inactive) in the experiment on OVCAR-8 ovarian; 96.4% (inactive) with OVCAR-5 ovarian; 103% (inactive) and 96.8% (inactive) with OVCAR-4 ovarian; 101% (inactive) and 102% (inactive) in the experiment with SK-OV-3 ovarian; 105% (inactive) and 6.71% (active) in the experiment on IGROV1 ovarian. Moreover, the growth was 121% (inactive) and 104% (inactive) with OVCAR-3 ovarian; 104% (inactive) and 94.8% (inactive) in the experiment with HS 578T breast; 98% (inactive) and 106% (inactive) in the experiment on NCI/ADR-RES ovarian.
